Z-score data for 35 compounds are collected here from PubChem BioAssay.

This assay is described as follows: S6 kinase pathway phospho-S6 level changes – cell-based, A549, cytoblot, luminescence, serum-stimulated, primary screen (AID 1158).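 Note: serum-stimulated A549 lung adenocarcinoma cells; signal is phosphorylated S6 detected by cytoblot immunostaining with HRP secondary.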 The conditions noted are these: 5 h, higher = more signal.
`C=C(C)c1cc2c(c(CCCCCC)n1)[Si](C(C)C)(C(C)C)OC2` gave a z-score of 0.202. Compound `COc1ccc(NC(=O)O[C@H]2[C@H](OC(=O)Nc3ccccc3)[C@H](OC(=O)Nc3ccccc3)[C@@H](OC)O[C@@H]2CO)cc1` gave a z-score of 0.0488. For `CCCCC(O)C1C=CC2C(=O)N(c3ccccc3)C(=O)C2N1Nc1ccc(C(C)C)cc1` (stereo not given) the value was -0.843; for `[N-]=[N+]=NCc1ccccc1C[C@@]1(C(=O)N2CCOCC2)N=C(c2ccc(OCCCO)cc2)O[C@@H]1c1ccccc1`, 2.41. For `CC(c1ccccc1)C(O)C1C=CC2C(=O)N(c3ccccc3)C(=O)C2N1Nc1ccc([N+](=O)[O-])cc1` (stereo not given) the value was -0.438; for `COc1ccc(CN(C2=CC[C@@]3(C(N)=O)C(=O)C(Cl)=C(Cl)C(=O)[C@@]3(C#N)C2)S(=O)(=O)c2ccc(Br)cc2)cc1`, 0.881; for `COC(=O)CCCCCCC(=O)Nc1ccc(NC(=O)CCCC[P+](c2ccccc2)(c2ccccc2)c2ccccc2)cc1`, 0.274.

`CC(C)N1C(=O)C[C@@](C(=O)NCCCN(C)C)(c2ccc([N+](=O)[O-])cc2)[C@H]1c1ccc(CO)cc1` displayed a z-score of 0.23. With `CCOC(=O)C1=CC[C@@H](c2ccc(OCc3ccccc3)c(OC)c2)N(S(=O)(=O)c2ccc(C)cc2)[C@H]1c1ccc(SC)cc1` the figure was -0.635. With `COC(=O)c1c2oc(c1C(=O)OC)C(=O)N(C)Cc1cn(nn1)C[C@H](Cc1ccccc1)NC(=O)N[C@H](CO)CC2` the figure was -0.638; with `O=C1OCC=C[C@H]2OC34C=CCN(Cn5nnc6ccccc65)C(=O)[C@H]3N(CCCO)C(=O)[C@@H]4[C@@H]12` (stereo not given in full), 0.277. With `C[C@@H]1ON(c2ccc(C(=O)OC(C)(C)C)cc2)[C@H](c2ccc(O)cc2)[C@H]1C(=O)N1C(=O)OC[C@H]1Cc1ccccc1` the figure was 0.363; with `COCCOC(=O)N1C(=O)[C@@]2(c3cc(C#CC4=CCCCC4)ccc31)[C@H](C(N)=O)[C@H]1C(=O)O[C@H](c3ccccc3)[C@H](c3ccccc3)N1[C@@H]2c1ccccc1OCCO`, -0.332; with `COC(=O)[C@@]1(Cc2ccc(OC)cc2)[C@@H]2C(=CC(=O)[C@H]2CC(=O)C(=O)N(C)C)CN1C(=O)c1ccccc1`, 0.808. In turn, `C=CC1c2cc(O)c(OC)cc2CCN1Cc1cc2c(cc1Br)OCO2` (stereo not given) gave a z-score of 0.0469. With `C=CCC(OC(C)=O)[C@@H]1[C@@H](N(Cc2cc3ccccc3o2)C(=O)c2ccc(C)cc2)c2cc(OCCCO)ccc2N1C(=O)Cc1ccc(OC)cc1` (stereo not given in full) the figure was -0.0745; with `COc1cc(OC)c(C(O)C2C=CC3C(=O)N(c4ccccc4)C(=O)C3N2Nc2ccccc2)cc1Br` (stereo not given), -0.543; with `Cc1ccc(S[C@]2(C(=O)NCC(F)(F)F)CC(=O)N(Cc3ccccc3)[C@@H]2c2ccc(CO)cc2I)cc1`, -0.404. On to `COC(=O)c1ccc([C@H](NC(=O)c2ccco2)[C@]2(C)C[C@H]2C2CCCCC2)cc1`, for which the z-score was -0.357. With `NC(N)=NCCCn1cc(CNC(=O)[C@@H](N)Cc2ccccc2)nn1` the figure was 0.243; with `COC(=O)c1nc2oc1CC[C@@H](CO)NC(=O)N(C)Cc1cnnn1C[C@H](Cc1ccccc1)NC2=O`, 0.688.

`COCCOC(=O)N1C(=O)[C@@]2(c3cc(C#CC4=CCCCC4)ccc31)[C@H](c1ccc(OCCO)cc1)N1[C@H](c3ccccc3)[C@H](c3ccccc3)OC(=O)[C@H]1[C@@H]2C(=O)N1CCN(c2ncccn2)CC1`: the z-score worked out at 0.829. For the compound `CC(C)(C)OC(=O)CC[C@]1(C(=O)NCC(O)CO)N=C(c2ccc(OCCCO)cc2)O[C@H]1c1ccccc1` (stereo not given in full), the z-score is 2.01. For `O=C1O[C@H](c2ccccc2)[C@H](c2ccccc2)N2[C@H]1[C@@H](C(=O)Nc1nc3ccccc3s1)[C@]1(C(=O)Nc3ccccc31)[C@H]2c1ccc(OCCO)cc1` the value was -0.357; for `C=CC[C@]1(C(=O)NCCN2CCOCC2)N=C(c2ccc(OCCCO)cc2)O[C@H]1c1ccccc1CN=[N+]=[N-]`, 0.202; for `COCCCNC(=O)[C@@]1(Cc2ccccc2CN=[N+]=[N-])N=C(c2ccc(OCCCO)cc2)O[C@H]1c1ccccc1`, 0.146. For `CN(C)C(=O)[C@@]1(CCS(=O)(=O)c2ccccc2)N=C(c2ccc(OCCCO)cc2)O[C@H]1c1ccccc1` the value was -0.789; for `CCOC(=O)C1CCCCN1` (stereo not given), -0.0896.

Compound `C=C(/C(=C/C[C@H](OC(=O)c1ccncc1)c1ccc(CO)o1)c1cc(C(=O)OC)ccc1OC)C(C)C` had a z-score of -0.578. `COC(=O)[C@@]1(Cc2ccccc2)[C@H]2c3cc(C(=O)N(C)C)n(CCN4CNCC4=O)c3C[C@H]2CN1C(=O)c1ccccc1` displayed a z-score of -0.646.

Consider `O=C1O[C@H](c2ccccc2)[C@H](c2ccccc2)N2[C@H]1[C@@H](C(=O)Nc1nc3ccccc3s1)[C@]1(C(=O)Nc3ccc(C#CC4(O)CCCCCC4)cc31)[C@H]2c1ccccc1OCCO`, for which the z-score was 0.164. The compound `CCOC(=O)C[C@H]1[C@H](OC(=O)c2ccccc2-c2ccccc2)[C@@H](NC(=O)C2CCCCC2)c2cc(OCCCO)ccc2N1C(=O)Cc1ccc(OC)cc1` displayed a z-score of -0.434. `CN(C)CCCNC(=O)[C@@]1(C)c2ccccc2C(=O)N(Cc2ccccc2)[C@H]1c1ccc(CO)cc1` gave a z-score of -0.142. For `NC(=O)N1C(=O)C2C(C1=O)C1C=C(CCCO)C2C(c2cccs2)N1Cc1cccc(OC(F)(F)F)c1` (stereo not given) the value was 0.323. For `COc1ccc(NC(=O)O[C@H]2[C@H](OC(=O)Nc3ccccc3)[C@@H](OC(=O)Nc3ccccc3)[C@@H](OC)O[C@@H]2CO)cc1` the value was 0.256.
